BoNT-F LC inh: inhibitors of Botulinum neurotoxin F light chain protease | Multiplex microsphere protease cleavage assay, flow cytometry | 0.22% of 360,000 active | inhibition, % at 10 µM | AID 588497; in the data active = inhibition above about 35%, passing the limit was not always enough; inconclusive = no clear call, values can overlap the other calls; note: plate controls were buffer without enzyme for full effect and enzyme alone for no effect
Anthrax LF prot: blocks Bacillus anthracis lethal factor protease; 0.12% of 360,000 active; P15917; multiplex microsphere protease cleavage assay, LF; inhibition, % at 10 µM; note: plate controls were buffer without enzyme for full effect and enzyme alone for no effect
DUSP3 inh: inhibitors of human VHR1 phosphatase (DUSP3); P51452; recombinant VHR phosphatase, pNPP absorbance; inhibition, % at 13.3 µM; 0.52% of 290,000 active; in the data active = inhibition above about 50%
Target sequence (P51452 whole entry, looked up): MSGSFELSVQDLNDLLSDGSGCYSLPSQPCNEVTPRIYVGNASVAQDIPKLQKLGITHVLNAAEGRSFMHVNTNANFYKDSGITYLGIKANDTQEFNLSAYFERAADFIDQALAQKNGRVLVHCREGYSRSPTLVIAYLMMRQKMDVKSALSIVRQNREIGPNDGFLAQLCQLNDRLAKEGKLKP
MazF activator: activators of E. coli MazEF toxin-antitoxin RNase | P0AE70 | AID 504720 | activation, % at 20 µM | 0.32% of 350,000 active | FAM/BHQ RNA-DNA oligo cleavage fluorescence, 5 h; in the data active = activation above about 50%
Target sequence (P0AE70 whole entry, looked up): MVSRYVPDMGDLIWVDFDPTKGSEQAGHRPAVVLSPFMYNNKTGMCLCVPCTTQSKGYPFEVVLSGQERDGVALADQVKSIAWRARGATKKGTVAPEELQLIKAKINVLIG
Bead autofluor: flagged as autofluorescent in microsphere protease counterscreen | AID 624483 | fluorescence intensity (test concentration not listed) | 3.1% of 360,000 active | compound autofluorescence counterscreen, microsphere flow cytometry; stronger effect = higher value; in the data active = fluorescence intensity above about 16000; inconclusive = no clear call, values can overlap the other calls
BoNT A protease: blocks Botulinum neurotoxin A light chain protease. multiplex microsphere protease substrate cleavage, flow cytometry. inhibition, % at 10 µM. 0.17% of 360,000 active. AID 588499; note: plate controls were buffer without enzyme for full effect and enzyme alone for no effect
BoNT-A LC CP1: blocks botulinum neurotoxin A light chain protease | shares compounds with BoNT-F LC inh | AID 602139 | multiplex microsphere protease assay, flow cytometry | inhibition, % at 10 µM | 3% of 720 active; in the data active = inhibition above about 32%
BoNT-F LC CP1: blocks botulinum neurotoxin F light chain protease; 720 tested, under 10 active; inhibition, % at 10 µM; shares compounds with BoNT-F LC inh; multiplex microsphere protease cleavage assay, flow cytometry; AID 602140; call rule not given here
Anthrax LF CP1: blocks anthrax lethal factor protease; multiplex microsphere protease cleavage assay, LF; shares compounds with BoNT-F LC inh; inhibition, % at 10 µM; 720 tested, under 10 active; AID 602142; call rule not given here
The depositor's hits bear a star; ? = inconclusive; . = no result given. This is a sample that favours compounds with a hit; in the whole collection about 4% have one here. Cut-off read from the data, not from the text of the source, unless noted: active = inhibition above about 30%; inconclusive = no clear call, values can overlap the other calls; inactive = below that.

SMILES | BoNT-F LC inh | Anthrax LF prot | DUSP3 inh | MazF activator | Bead autofluor | BoNT A protease | BoNT-A LC CP1 | BoNT-F LC CP1 | Anthrax LF CP1
NS(=O)(=O)c1ccc(CCNCC(=O)NCc2ccccc2Cl)cc1 | -16.1 | -1.1 | 6.0 | -3.3 | 4002 | 0.1 | . | . | .
Cc1ccc2cccc(OCc3ccc(Br)cc3)c2n1 | 39.2* | -5.6 | -16.2 | 7.6 | 3567 | 0.0 | -0.1 | -8.3 | 3.6
CCN(CC)S(=O)(=O)c1ccc(OC)c(NC(=O)C(C)Oc2ccc3c(C)cc(=O)oc3c2)c1 (centres undefined) | 2.9 | 0.6 | -1.6 | 5.4 | 8663 | 0.9 | . | . | .
CCN(CC)c1nc2cc(OC)ccc2cc1C#N | 23.1 | 19.1 | -1.5 | -17.2 | 5562 | 30.8* | 3.3 | 1.9 | -1.7
CC(=O)/C(=C/N(C)C)C(=O)Nc1ccc(Cl)cc1Cl | -3.5 | -12.4 | -6.0 | -16.9 | 3453 | -0.5 | . | . | .
CCOC(=O)c1c(C)c(C(=O)NCc2ccc(OC)cc2)c(C)n1C | -6.8 | 1.4 | 19.0 | 0.3 | 2229 | 1.7 | . | . | .
CCCCC(=O)C1CCN(Cc2ccccc2)CC1 | 32.6 | -1.5 | 1.9 | -22.2 | 7263 | 0.4 | 0.6 | -5.3 | 0.3
COc1cccc(C(C(=O)NC2CCCC2)N(CC2CCCO2)C(=O)Cc2cccs2)c1 (centres undefined) | 2.9 | -0.7 | 9.1 | 5.6 | 4850 | -1.2 | . | . | .
C=C(C)CNC(=O)c1ccc(OC2CCN(S(=O)(=O)N(C)C)CC2)cc1 | 2.9 | -4.2 | 12.2 | 5.9 | 4445 | -0.8 | . | . | .
O=C1N(c2ccccc2)c2ccccc2C1(O)C(F)(F)F (centres undefined) | 28.4 | 35.9* | 6.1 | 6.0 | 3007 | 0.7 | -0.1 | -0.1 | -1.0
COc1ccc(CCn2c(-c3cccc([N+](=O)[O-])c3)nc3nc4ccccc4nc32)cc1 | -0.9 | 3.2 | . | 5.1 | 4521 | 1.6 | . | . | .
Cc1cc(C)n(-c2nnc(NC34CC5CC(CC(C5)C3)C4)nn2)n1 | 10.6 | 20.0 | 11.0 | 5.5 | 2849 | 51.7* | 15.7 | -5.5 | 21.0
CCCCCn1c(CN2CCN(c3cccc(Cl)c3)CC2)nc2c1c(=O)n(C)c(=O)n2C | 1.6 | 0.3 | 28.6 | -6.5 | 8145 | 0.4 | . | . | .
COc1ccc(OC)c(Nc2nc(NCCCN(C)C)nc(N)c2[N+](=O)[O-])c1 | ? | 31.0* | -4.8 | 18.7 | 3678 | 0.7 | 1.3 | -5.2 | -2.9
c1ccc(-c2ncc3ccccn23)cc1 | -1.6 | -1.1 | -4.8 | -0.1 | 5898 | 1.5 | 0.1 | -6.6 | 1.3
COc1ccc(C2CC(c3cccs3)=NN2c2nc(-c3ccccc3)cs2)cc1OC (centres undefined) | 1.9 | 15.9 | 2.6 | -1.1 | 4635 | 18.6 | 7.8 | -1.5 | 8.6
CC(C)(C)n1nnnc1C(c1ccc(C(F)(F)F)cc1)N(Cc1ccccc1)Cc1ccco1 (centres undefined) | -5.7 | -8.5 | 15.2 | -0.6 | 2813 | -1.0 | . | . | .
O=C(CS(=O)c1ccc(F)cc1)Nc1ccccc1Cl (centres undefined) | -2.3 | -1.2 | 3.0 | -4.7 | 4183 | -1.4 | . | . | .
CCOc1cc(C(=O)Nc2ccc(C)cc2C)ccc1OCC(=O)N1CCCCC1 | -0.1 | 0.3 | 10.2 | 2.5 | 2119 | -0.7 | . | . | .
CCOC(=O)Oc1ccc2c(=O)c(Oc3cccc(C)c3)coc2c1 | -2.6 | -2.6 | 6.4 | -1.5 | 7981 | 0.5 | . | . | .
COc1ccccc1-c1nc2cc3ccccc3cc2nc1-c1ccccc1 | 10.1 | 19.1 | -0.5 | 8.9 | 2643 | 47.5* | 13.8 | 3.3 | 14.3
CC1CCCC(C)N1C(=O)COC(=O)CSc1ccc(C(N)=O)cc1[N+](=O)[O-] (centres undefined) | -109.7 | -18.2 | . | 5.0 | 21171* | -64.0 | . | . | .
Cc1cc2cc(CNC(=O)CCC(=O)O)ccc2n1C | -4.4 | -1.3 | 9.1 | 4.7 | 2670 | -1.7 | -0.3 | -1.0 | 1.0
Cc1c2ccncc2cc2c1[nH]c1ccccc12 | 6.4 | -5.0 | . | 11.1 | 6323 | 0.1 | . | . | .
NC(=O)c1nc(N2CCOCC2)nc(N2CCOCC2)n1 | 2.3 | -4.2 | -16.3 | 3.7 | 3928 | -0.7 | . | . | .
SMILES | BoNT-F LC inh | Anthrax LF prot | DUSP3 inh | MazF activator | Bead autofluor | BoNT A protease | BoNT-A LC CP1 | BoNT-F LC CP1 | Anthrax LF CP1
CN1CCc2c(sc3nc(SCC(N)=O)n(-c4ccc(Cl)cc4)c(=O)c23)C1 | -41.0 | -6.3 | 10.4 | 0.9 | 9910 | 65.5* | 3.6 | -6.8 | 0.7
COc1ccc(NC(C)=O)cc1NC(C)C(=O)Nc1ccc(F)c(F)c1F (centres undefined) | 0.1 | -8.2 | 22.3 | 1.8 | 3155 | -0.3 | . | . | .
Cc1occc1-c1nnc(SCC(=O)c2c[nH]c3ccccc23)n1C | 26.6 | 44.6* | 28.0 | 6.8 | 4371 | 53.5* | -0.8 | -8.2 | 3.1
O=C1NC(Cc2ccccc2)c2nc3ccc(F)cc3c(=O)n2-c2cc3ccccc3cc21 (centres undefined) | -1.0 | 1.3 | . | -27.1 | 3037 | -0.2 | . | . | .
CCCC(=O)NCc1ccc2c(c1)cc(C)n2C | -37.4 | -3.1 | 11.3 | 0.8 | 4194 | 17.4 | 2.9 | -6.9 | -0.3
COc1nc2ccccc2cc1-c1noc(-c2cccnc2)n1 | . | . | 17.3 | . | . | . | . | . | .
Cc1ccc(-c2cnco2)cc1 | ? | 29.7* | 14.4 | -3.4 | 4486 | ? | 0.7 | -1.8 | 6.0
FC(F)(F)c1cccc(N2CCN(CC3CC=CCC3)CC2)c1 (centres undefined) | -5.6 | -4.0 | 10.4 | 0.1 | 3051 | -0.9 | . | . | .
COc1ccc(C(=O)N2CCN(Cc3cc(OC)ccc3OC)CC2)cc1 | ? | -0.7 | -10.0 | 13.9 | 4285 | 0.5 | . | . | .
COc1ccc([N+](=O)[O-])cc1NC(=O)COC(C)=O | -9.3 | 2.2 | -19.6 | 7.6 | 4524 | 0.3 | . | . | .
CCCC(=O)Nc1cc(C)c(NC(=O)c2ccncc2)cn1 | 8.3 | -0.8 | 2.8 | -3.2 | 4853 | 0.5 | . | . | .
COc1ccc(-c2nnn(CC(=O)N(Cc3ccco3)C(C(=O)NCC3CCCO3)c3ccco3)n2)cc1 (centres undefined) | 1.0 | -0.4 | -1.0 | 3.2 | 2546 | -0.2 | . | . | .
O=C(Cn1cncn1)NCc1cccc(OC(F)F)c1 | -1.9 | 0.3 | 20.2 | -0.1 | 2672 | -0.5 | . | . | .
COc1ccc(-c2c(C#N)c(N)nc3sc(C(=O)c4ccccc4)c(N)c23)cc1 | 7.4 | 18.5 | -1.0 | -60.1 | 2561 | 44.4* | 7.5 | -3.0 | 5.2
COc1ccc(C(c2nnnn2CS(=O)(=O)c2ccc(C)cc2)N2CCN(Cc3ccccc3)CC2)cc1 (centres undefined) | 34.0 | -0.7 | . | 2.4 | 4894 | -0.7 | 1.3 | -3.4 | -1.4
COc1ccc(F)cc1-c1cc(C(=O)Nc2ccc(NC(C)=O)cc2)[nH]n1 | -7.4 | -11.9 | . | . | 3128 | -0.9 | . | . | .
COc1ccccc1OCCNC(=O)Nc1cc(F)c(F)cc1Cl | ? | 31.0* | 27.1 | -0.8 | 3656 | -1.9 | 0.9 | 1.8 | 1.5
Cc1nn(Cc2ccc(Cl)cc2)c(C)c1NC(=O)/C=C/c1cnn(C)c1 | -4.4 | 0.4 | -5.4 | 1.1 | 2490 | -0.3 | . | . | .
COCCNc1nnc(SCC(=O)c2c[nH]c3ccccc23)s1 | -19.2 | 17.3 | -3.6 | 11.0 | 5036 | 52.1* | 9.9 | -14.0 | 13.3
